In all, about 52,000 compounds went through this assay and about 4,300 (8.3%) were called active. The list comes from a sample in which actives are over-represented; it also holds similar structures and randomly drawn compounds. A number with no mark means an inactive call. Cut-off read from the data, not from the text of the source: active = survival mostly below about 52% (no sharp cut-off); inactive = mostly above about 56%.
Test system: DeltatarO mutant
Assay: growth inhibition of S. aureus wild type versus tarO mutant, primary screen, teichoic acid synthesis inhibitors, RN4220, OD600 (AID 463173)
Conditions: OD600, 18 h, stronger effect = lower value, screened at 18.75 µg/mL (by protocol)

Row | Structure (SMILES) | survival
1 | Cc1nc(-c2ccccc2)sc1-c1ccc(SCC(=O)Nc2cccc(C(F)(F)F)c2)nn1 | 41%
2 | O=C1[C@@H]2CSC(c3ccc(F)cc3)N2C(=O)N1c1ccc(Cl)cc1 (stereo not given in full) | 76%
3 | O=S(=O)(c1ccc(Br)cc1)N1CCOCC1 | 94%
4 | CCC1=NN(C(=O)c2ccccc2O)C(O)(c2ccccc2)C1 (stereo not given) | 1% (active)
5 | COc1cccc(NC(=O)Cn2c(=O)n(CCCC(=O)NCc3ccc4c(c3)OCO4)c(=O)c3ccccc32)c1 | 115%
6 | O=C(Oc1ccc(Cl)cc1)c1cc(-c2ccc3c(c2)OCCO3)on1 | 116%
7 | CCOC(=O)c1cnc2ccc(C)cc2c1Nc1ccc(OCc2ccccc2Cl)cc1 | 2% (active)
8 | Cc1ccc(-n2ncc3c(NCc4ccccc4)ncnc32)cc1C | 70%
9 | CCOC(=O)c1ccccc1NC(=O)Cn1nnc2sc3c(c2c1=O)CCCC3 | 63%
10 | COc1ccc(-c2cnnn2-c2ccc(NC(=O)c3ccccc3OC)cc2)cc1 | 107%
11 | COC(=O)c1ccc(Cn2nc(-c3ccc(C)c(C)c3)ccc2=O)cc1 | 67%
12 | O=c1oc2ccc3ccccc3c2cc1-c1nnc(Nc2ccc(F)cc2)s1 | 78%
13 | Cc1ccc(CNC(=O)c2nc(SCc3cccc(C)c3)ncc2Cl)cc1 | 117%
14 | CN(C)C(=O)c1ccc2c(c1)N(CC(=O)NCc1ccc(F)cc1)C(=O)C1CCCCN21 (stereo not given) | 74%
15 | CCc1ccc(N(CC)C(=O)Cn2nc(Cc3cccnc3)c3ccccc3c2=O)cc1 | 81%
16 | CCCN1C(=O)c2[nH]nc(-c3ccccc3O)c2C1c1ccc(OCc2ccccc2)c(OC)c1 (stereo not given) | 44% (active)
17 | COc1ccccc1N1CCN(c2ncnc3c2cnn3-c2ccc(C)cc2)CC1 | 91%
18 | CC1CCN(S(=O)(=O)c2ccc3c(c2)oc(=O)n3CC(=O)O)CC1 | 0% (active)
19 | O=C(Cn1c(=O)n(-c2cccc(Cl)c2)c(=O)c2sc3ccccc3c21)NC1CCCCC1 | 127%
20 | CCOC(=O)c1c(NC(=O)C2c3ccccc3Oc3ccccc32)sc2c1CCC(CC)C2 (stereo not given) | 52%
21 | Cc1ccc(O)c(CNc2cccc3cccnc23)c1 | 79%
22 | CCCOc1ccc(C2c3c(-c4c(C)cc(C)cc4O)n[nH]c3C(=O)N2CCO)cc1 (stereo not given) | 73%
23 | CCCCc1ccc(Nc2ncnc3c2cnn3-c2ccc(C)cc2)cc1 | 17% (active)

Row | Structure (SMILES) | survival
24 | COc1ccccc1C(O)(C(=O)NNc1cccc(Br)n1)c1ccccc1OC | 73%
25 | COc1ccc(-c2cc(C(=O)Nc3ccn(Cc4ccc(C)cc4)n3)no2)cc1OC | 57%
26 | Cc1ccc(-c2nc3cccnc3s2)cc1NC(=O)Cc1ccccc1 | 99%
27 | CC(CCc1ccccc1)NC(=O)Cn1ncc2c3ccccc3n(Cc3cccc(Cl)c3)c2c1=O (stereo not given) | 95%
28 | CCc1nn2c(=O)c(S(=O)(=O)Nc3cccc(F)c3)c(C)nc2s1 | 70%
29 | COc1ccc(C(=O)NCc2ccc3c(c2)CCN3C(C)=O)cc1OC | 83%
30 | Cc1ccc(CNC(=O)CN2C(=O)CC(c3ccc(C)c(C)c3)=Nc3ccccc32)cc1 | 52% (active)
31 | Cc1ccc(OCc2ccc(-c3nc(C#N)c(N4CCC(C)CC4)o3)o2)cc1 | 58%
32 | CC(=O)c1cc2c(cc1N/C(=N/S(=O)(=O)c1ccc(Cl)cc1)c1ccc(F)cc1)OCO2 | 99%
33 | CCN(C(=O)CSc1nc2ccccc2n1CC(=O)Nc1ccc(F)cc1F)c1ccccc1 | 77%
34 | CCOC(=O)c1ccc(NC(=O)C2CC(=O)NC(=Nc3ccc(C)c(C)c3)S2)cc1 (stereo not given) | 47% (active)
35 | Cc1ccc(-n2ncc(C(=O)NCc3ccccc3C)c2-n2cccc2)cc1 | 74%
36 | CC(C)CCOc1ccc(C(=O)NCC2OCCc3ccccc32)cc1 (stereo not given) | 39% (active)
37 | CCc1ccc(NC(=O)c2ccc(NS(=O)(=O)c3c(C)noc3C)cc2)cc1 | 48%
38 | CCn1cc(S(=O)(=O)c2cc(C)cc(C)c2)c(=O)c2cc(F)c(N3CCCC3)cc21 | 109%
39 | Cc1cccc(-c2nc(CN3CCCC(C(=O)NCc4ccc(Cl)cc4)C3)c(C)o2)c1 (stereo not given) | 18% (active)
40 | COc1ccc(S(=O)(=O)NCCc2cn3ccsc3n2)cc1 | 86%
41 | Cc1ccc2oc(C(=O)Nc3ccc(S(=O)(=O)Nc4onc(C)c4C)cc3)cc(=O)c2c1 | 71%
42 | CCOc1ccc(OCC)c(NC(=O)c2cnc3c(-c4ccccc4)c(C)nn3c2C)c1 | 91%
43 | O=C(NC12CCC(O)C(SC1)C2O)c1ccccc1 (stereo not given) | 109%
44 | COc1ccc(NC(=O)c2ccco2)cc1NC(=O)C(C)C | 84%
45 | Fc1ccc(Cc2cn3cc(-c4ccc(F)cc4)nc3s2)cc1 | 61%
46 | COc1ccc(OC)c2sc(N3CCN(C(=O)C4CC4)CC3)nc12 | -5% (active)

Row | Structure (SMILES) | survival
47 | O=C(CN1C(=O)COc2ccc(S(=O)(=O)N3CCCCC3)cc21)NCc1ccc(Cl)cc1 | 64%
48 | CCOCCCN1C(=O)CN(C2CCCCCC2)C(=O)C1c1ccc(OCC)c(OC)c1 (stereo not given) | 122%
49 | CCCOc1ccc(-c2nonc2NC(=O)c2ccco2)cc1OCCC | 111%
50 | O=C(O)CCCn1c(=O)oc2ccccc21 | 96%
51 | COc1cccc(NC(=O)CSc2nc(C)c(Cc3ccccc3)c(=O)[nH]2)c1 | 58%
52 | COc1ccccc1NC(=O)Cn1c(=O)n(-c2ccccc2Cl)c(=O)c2sc3ccccc3c21 | 77%
53 | Cc1ccc(-n2ncc(C(=O)N3CCN(C4CCCCC4)CC3)c2C2CCN(C(=O)OC(C)(C)C)CC2)cc1C | 85%
54 | NC(=O)CSc1nc(-c2ccccc2)nc2c1CCCC2 | 88%
55 | COc1ccc(-c2nc(CSCC(=O)NCCc3ccc(OC)c(OC)c3)c(C)o2)cc1 | 79%
56 | COC(=O)c1sc(-c2ccccc2)cc1NC(=O)c1cccc(Cl)c1 | 34% (active)
57 | COc1cc(NC(=O)CSc2nc(C)c(C(=O)Nc3ccccc3)c(-c3ccc(OC)c(OC)c3)c2C#N)c(OC)cc1Cl | 61%
58 | COc1ccc(OC)c(CCNC(=O)CCCn2c(=O)c3cccn3c3ccc(F)cc32)c1 | 88%
59 | CC(C)(C)c1ccc(NC(=O)CSc2nnc3scc(-c4ccccc4)n23)cc1 | 41% (active)
60 | CCN(c1ccccc1C)S(=O)(=O)c1nnc(NC(=O)c2ccc(OC)c(OC)c2)s1 | 40% (active)
61 | CC(=O)c1cccc(Nc2c3c(nc4nc(-c5cccs5)nn24)CCCC3)c1 | 95%
62 | CC1Cc2ccccc2N1S(=O)(=O)c1nnc(NC(=O)c2ccccc2)s1 (stereo not given) | 12% (active)
63 | CCOc1ccc(NC(=O)C2CC(=O)N(c3ccc(C(C)C)cc3)C2)cc1 (stereo not given) | 91%
64 | Cc1cccc(N2CCN(CCCNC(=O)c3sc4ncccc4c3-n3cccc3)CC2C)c1 (stereo not given) | 105%
65 | CCN(Cc1ccccc1)C(=O)CN1C(=O)COc2ccc(S(=O)(=O)NC3CCCC3)cc21 | 78%
66 | O=C(Cc1ccccc1)NC1CCS(=O)(=O)C1 (stereo not given) | 97%
67 | Cn1c(=O)oc2cc(S(=O)(=O)CCC(=O)N3CCN(c4cccc(Cl)c4)CC3)ccc21 | 81%
68 | Cn1c(SCC(=O)N2CCOCC2)ncc(C(=O)Nc2ccc(F)cc2)c1=O | 87%
69 | CCCCCOC(=O)CSc1nc2sc3c(c2c(=O)n1Cc1ccccc1)CC(C)(CC)OC3 (stereo not given) | 46% (active)

Row | Structure (SMILES) | survival
70 | COc1cccc(-c2nnn(CCc3nn[nH]n3)n2)c1 | 84%
71 | CCSc1nc2c([nH]c3ccccc32)c(=O)n1-c1ccc(F)cc1 | 87%
72 | COc1ccc(S(=O)(=O)N2CCC(c3nnnn3-c3ccccc3)CC2)cc1OC | 80%
73 | CC(C)c1cnc2c(c1SCC(=O)NCc1ccccc1)c(=O)n(C)c(=O)n2C | 77%
74 | COc1cc(CN(C(=O)c2ccc(C)cc2)C2CCS(=O)(=O)C2)cc(OC)c1OC (stereo not given) | 59%
75 | CCOC(=O)c1c(Nc2ccccc2)nnc(-c2ccccc2)c1-c1ccccc1 | 6% (active)
76 | O=C(Nc1sc2c(c1C(=O)c1ccccc1)CCCC2)c1ccco1 | 73%
77 | CCn1ccc2c(OCC(=O)Nc3ccc(C(C)=O)cc3)cccc2c1=O | 66%
78 | CCc1cccc(NC(=O)CCc2c(C)nc3c(c2C)c(=O)n(C)c(=O)n3C)c1 | 93%
79 | O=C(c1ccccc1)N1CCCC(c2nc3c(nnn3Cc3ccc(F)cc3F)c(=O)[nH]2)C1 (stereo not given) | 101%
80 | Cc1ccccc1CCNC(=O)c1ccc2c(c1)nc1n2CCC(C)C1 (stereo not given) | 83%
81 | COC(=O)c1cccc(CN2C(=O)SC(Nc3ccc(Br)cc3)C2=O)c1 (stereo not given) | 23% (active)
82 | CCOC(=O)C1CCCN(C(=O)c2c(C)nn(-c3ccc(F)cc3)c2-n2cccc2)C1 (stereo not given) | 113%
83 | CCCCN(CC)C(=O)Cn1c(=O)n(-c2ccc(OCC)cc2)c(=O)c2c3c(sc21)CCCC3 | 89% (active)
84 | O=C(Cn1cnc2scc(-c3ccccc3)c2c1=O)NCc1ccco1 | 60%
85 | CCCCS(=O)(=O)c1nc(-c2ccc(Br)cc2)cc(-c2ccccc2)c1C#N | 119%
86 | Cc1cc(Br)ccc1NC(=O)C1(S(=O)(=O)c2ccc(Cl)cc2)CC1 | 62%
87 | Cc1cc(F)ccc1S(=O)(=O)Nc1ccc(O)c(Sc2ncn[nH]2)c1 | 111%
88 | COc1ccc(Cc2nc3ccc(C(=O)NCCc4ccc(OC)c(OC)c4)cc3o2)cc1 | 77%
89 | CCn1c(=O)cc(SCC(=O)NCc2cccc(Cl)c2)c2ccccc21 | 38% (active)
90 | Cc1ccc(NC(=O)Cn2nnc3sc4c(c3c2=O)CCCC4)c(C)c1 | 86%

— PubChem BioAssay AID463173 (ICCB-Longwood Screening Facility, Harvard Medical School, 2010)
